Compounds with a hit are over-represented: about 7.9% of the library has one in this group of screens.
HCMV antiviral: human cytomegalovirus inhibition; HFF cells, HCMV-luciferase reporter, 72 h; hits give low values; activity change, negative = inhibition, % at 57.5 µM; 410,000 compounds, 4.5% hits; AID 1259415; in the data active means activity change below about -60%; inconclusive means no clear call, values can overlap the other calls; inactive means above about -39%
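Luciferase read-out from HCMV-luciferase-infected HFFs (MOI 1 PFU/cell) 72 h post infection at 37C; compounds added after 16 h cell attachment; activity normalized between buffer-only basal and Salinomycin (10uM) inhibitor controls.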
LASV entry inh: inhibitors of Lassa virus binding or cell entry; Lassa virus pseudotype entry inhibition, cell reporter; Potency, µM (doses to about 37.9 µM), inactives show top-dose activity change, negative = inhibition, usual class: inhibitors; 300,000 compounds, 1.2% hits; AID 540256; calls by dose curve; tested in HEK293 cells; further: potency means the concentration at half of the fitted maximal effect; nearly all actives have a fitted effect of over 50% in size
HCV inh: blocks hepatitis C virus; 340,000 compounds, 3.4% hits; Huh7.5.1 HCVcc-Cre infection, luciferase reporter, 44 h; Potency, µM (highest dose often 41.8 µM), without a hit: at the top dose activity change, negative = inhibition, actives largely listed as inhibitors; active means well fitted inhibition curve with a large enough effect; inconclusive means small, poorly fitted or top-dose-only effect, or another doubt; inactive means no such curve, though single readings can be large or run the other way; further: potency means the concentration at half of the fitted maximal effect
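1,000 cells/well; 4 h culture; + compound; + HCVcc-Cre (~0.5 moi); 44 h; luciferase substrate, RT 15 min; read 15 sec.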
Marburg entry inh: inhibitors of Marburg virus binding or cell entry; 300,000 compounds, 1.8% hits; Marburg virus pseudotyped entry inhibition, cell reporter; Potency, µM (series often up to 37.8 µM), for the others: at the top dose activity change, negative = inhibition, hits mostly inhibitors; calls by dose curve; tested in HEK293 cells; further: potency means the concentration at half of the fitted maximal effect
FMDV inh: antivirals against foot and mouth disease virus | FMDV antiviral cell-based qHTS | Potency, µM (series often up to 57.9 µM), for inactives: at the highest dose activity change, negative = inhibition, usual class: inhibitors | 410,000 compounds, 1.2% hits | AID 1159524; calls by dose curve; tested in HEK293T cells; further: read-out not given here; potency means the concentration at half of the fitted maximal effect; nearly all actives have a fitted effect of over 45% in size
* = called active by the depositor; ? = inconclusive; . = not tested or not shown; ! = not active in a repeat; [ ] = another dose, or the depositor's remark. On the % scale 0 is the no-effect control and ±100 the full control effect.

SMILES	HCMV antiviral	LASV entry inh	HCV inh	Marburg entry inh	FMDV inh
Cn1cccc1/C=C1\SC(=Nc2cccc(O)c2)NC1=O	25	.	-3%	.	0%
Cc1cccc(CSCc2ccc(C(=O)NC(C)C)o2)c1	7	.	13µM*	.	?
N#Cc1c(NCCCO)nc(-c2ccco2)c2c1CCCC2	-21	-14%	10µM*	-10%[46.1 µM]	-23%
O=C(NCCCn1ccnc1)c1ccc(N2CCCCCC2)c([N+](=O)[O-])c1	-61*	?	-11%	?	-11%
OCCN1CCN(c2ncnc3c2c(-c2ccccc2)cn3-c2ccc(F)cc2)CC1	-12	-5%	-11%	?	?
Cc1sc2ncnc(N3CCC(C(=O)NCC(=O)Nc4ccc(F)c(F)c4)CC3)c2c1C	-35	?	8.9µM*	?	?
O=C(O)C(Oc1ccc2c3c(c(=O)oc2c1)CCC3)c1ccccc1 (stereo not given)	-101*	-5%	4%	10%	-3%
CC(C)N1CCc2c(sc(NC(=O)CCS(=O)(=O)c3ccccc3)c2C(N)=O)C1	-111*	.	-11%	.	12%
COc1ccc(OCCSc2nc(-c3ccccc3)cc(=O)[nH]2)cc1	?	12%[46.1 µM]	6%	-1%[46.1 µM]	-16%
Cc1c(C(=O)NC(C)(C)CO)sc2ncnc(NCCN(C)C)c12	.	.	.	.	-9%
Cc1cccc(Cn2c(SCc3ccc(C(=O)N4CCCCCC4)cc3)nc3ccncc32)c1	-90*	?	.	-24%[46.1 µM]	-24%
N#CC(C#N)=c1ccc2c(c1)N1C3=C(CCCC3)CC3CCCCC31N=2 (stereo not given)	-95*	11%	0%	-16%[46.1 µM]	40µM*
N#CC1=C2SCC(O)(c3ccccc3)N2C(=O)CC1c1cccs1 (stereo not given)	-6	?	?	0.033µM*!	?
COc1ccc(C2=NC(C)(C)N(CC(=O)Nc3ccc(F)c(F)c3)C2=O)cc1	?	8%[46.1 µM]	.	-20%[46.1 µM]	-21%
CCOc1ccc2c(c1)C(C)=CC(C)(C)N2S(=O)(=O)c1ccc(C)cc1	-79*	?	-19%	2.8µM*	-10%
COc1cc(Cl)c(C)cc1NC(=O)c1sc2nc3n(c(=O)c2c1C)CCCCC3	-7	0%[46.1 µM]	.	.	-3%
CC1CCCCN1C(=S)NC(=O)c1ccco1 (stereo not given)	29	-1%	10%	9%	1%
NC(=O)c1cccc(-c2ccc3c(c2)N(CC2CC2)C(=O)COC3)c1	30	.	.	.	.
CCOc1ccccc1C1c2[nH]c3ccccc3c2C[C@H]2C(=O)N(C3CCN(Cc4ccccc4)CC3)CC(=O)N12 (stereo not given in full)	?	?	?	20µM*	-3%
CCCSCCCNC(=O)c1ccc2c(c1)sc1nc(-c3ccc(OCC)cc3)cn12	.	-12%[46.1 µM]	.	.	-7%
COc1cc(NC(=O)C2CCN(S(=O)(=O)c3ccc4c(c3)CCCC(=O)N4)CC2)cc(OC)c1	-10	-12%[46.1 µM]	.	.	-10%
COc1ccc(NS(=O)(=O)c2ccc(N3CCOCC3)c(NC(=O)c3ccco3)c2)cc1	-22	?	-27%	-8%[46.1 µM]	65%
Cc1ccc(S(=O)(=O)N2CCN(C(=O)NCc3ccc(F)cc3)CC2)c(C)c1	-71*	-11%	-22%	?	-16%
C/C(=N\NC(=O)c1cc2ccccc2cc1O)c1ccc(C)o1	-14	0%	-17%	-2%	23%
COc1cc(C(=O)NCC(c2cccnc2)N2CCc3ccccc32)cc(OC)c1OC (stereo not given)	-22	?	.	.	-21%
SMILES	HCMV antiviral	LASV entry inh	HCV inh	Marburg entry inh	FMDV inh
O=C(Cn1cnc2cc([N+](=O)[O-])ccc2c1=O)N1CCN(S(=O)(=O)c2ccccc2)CC1	3	-17%[46.1 µM]	-15%	?	-25%
Cc1[nH]n(-c2ccccc2)c(=O)c1C(=O)c1ccc([N+](=O)[O-])cc1	-8	10%	-11%	?	?
Cc1cc(NC(=O)c2cccc(S(=O)(=O)N3CCCC3)c2)no1	4	-11%[14.3 µM]	11%	-1%	12%
Cc1ccc(N(CC(=O)Nc2ccccc2-c2ccccc2)S(=O)(=O)c2ccccc2)cc1	-70*	?	10µM*	?	-10%
N#C/C(=C\c1c(Cl)cccc1Cl)c1nc2ccccc2[nH]1	-70*	?	-26%	?	-18%
O=C(Nc1cc(S(=O)(=O)Nc2ccc(Cl)cc2)ccc1N1CCCCC1)c1ccc(F)cc1	-64*	?	7.1µM*	?	26%
CC(C)NC(=O)NC(=O)CSc1nnc(COc2ccccc2F)n1C(C)C1CC2CCC1C2 (stereo not given)	20	18µM*	?	?	28µM*
Cc1cccc(Cn2c(SCc3ccc(C(=O)NCc4cccs4)cc3)nc3cccnc32)c1	-35	?	.	.	0%
O=c1c2ccccc2c(C=Nc2ccc(S(=O)(=O)Nc3ncccn3)cc2)c(O)n1-c1cccc(Cl)c1	-7	.	.	.	.
CCN(Cc1ccccc1)c1ncnc2c1nnn2C	2	-19%[46.1 µM]	.	.	0%
O=C(Nc1ccc([N+](=O)[O-])cc1)Nc1ccon1	-86*	-9%[46.1 µM]	-1%	?	-22%
CCCC(=O)OC/C(O)=C(\C#N)c1nc2ccccc2[nH]1	-73*	-25%	25%	?	-11%
O=C1NC(=Nc2ccccc2)SC1Cc1cccc(Cl)c1Cl (stereo not given)	-27	?	1%	21%	-12%
Cc1ccc2c(c1)c1c(c(=O)n(-c3ccccc3)c(=O)n1CC(=O)NCCC1=CCCCC1)n2C	16	17%[46.1 µM]	.	.	1%
O=C(Cc1ccccc1)NC1CC(=O)N(c2ccccc2)C1 (stereo not given)	-13	18%[46.1 µM]	.	.	-15%
CCOc1ccc(-c2nn(-c3ccccc3)cc2C2NC(=O)NC(C)=C2C(=O)OC(C)C)cc1C (stereo not given)	-10	-20%[46.1 µM]	.	?	1%
O=C(CSc1nc2ccc(Nc3nc(N4CCOCC4)nc(N4CCOCC4)n3)cc2s1)Nc1ccccc1F	-97*	.	?	.	-18%
CCCC(=O)N1CC2(CCN(C(C)=O)CC2)c2c(n(C)c3cc(OC)ccc23)[C@H]1CO	12	.	.	.	.
Cc1ccc(NC(=O)CSc2nc3ccc(Br)cc3[nH]2)c(C)c1	-29	11%[46.1 µM]	.	-21%[46.1 µM]	2%
CCOC(=O)c1c(-c2ccc(OC)cc2)csc1NC(=O)CCN1C(=O)c2ccccc2C1=O	-24	-20%	?	-20%	33%
COc1ccc(C(=O)NC(=S)Nc2ccccc2N2CCCCC2)cc1[N+](=O)[O-]	-11	?	13µM*	?	?
COc1cc2nc(CN3CC=C(c4ccccc4)CC3)[nH]c(=O)c2cc1OC	-99*	?	3.5µM*	16%[46.1 µM]	-11%
N#CC1=C(N)Oc2c(ccc3cccnc23)C1c1ccccc1 (stereo not given)	-25	.	?	.	?
Cc1ccccc1-n1nc(CO)c(C(=O)NCC(c2ccccc2)c2ccccc2)n1	-86*	?	.	-28%[46.1 µM]	13µM*

Screening data: PubChem, National Center for Advancing Translational Sciences (NCATS)
